Compound activity (PubChem)
NPSR antag: qHTS Assay for Antagonists of the Neuropeptide S Receptor: cAMP Signal Transduction; Q6W5P4; CHO-NPSR cells, cAMP TR-FRET, antagonist mode; Potency, µM (top dose mostly 38.3 µM), most hits filed as inhibitors; actives 1% (n = 220,000); AID 1461, 2008; also: nearly all actives have a fitted effect of over 50% in size
Tau FP inhib: qHTS for Inhibitors of Tau Fibril Formation, Fluorescence Polarization; Microtubule-associated protein tau (Homo sapiens), P10636; K18 P301L tau heparin fibrillization, Alexa594 FP, 6 h; Potency, µM (highest dose often 57.7 µM), actives largely listed as inhibitors; actives 0.39% (n = 280,000); also: nearly all actives have a fitted effect of over 55% in size
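Recombinant K18 P301L […], labeled with Alexa 594 at 0.24 uM over 15 uM unlabeled; heparin inducer 20 uM final; 37 C, 6 hr; FP endpoint.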
Tau ThT inhib: qHTS for Inhibitors of Tau Fibril Formation, Thioflavin T Binding. actives 2.1% (n = 270,000). Potency, µM (titrated, usually from 57.4 µM), usual class: inhibitors. Microtubule-associated protein tau (Homo sapiens), P10636. recombinant tau K18 P301L, heparin-induced fibrillization, ThT fluorescence; also: nearly all actives have a fitted effect of over 55% in size
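Aggregation was driven by heparin (20 uM final) acting on recombinant tau […] bearing P301L in 100 mM sodium acetate pH 7; fibrils were detected with Thioflavin T.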
Tau fluor cs: Counterscreen qHTS for Inhibitors of Tau Fibril Formation, Fluorescence Polarization | Potency, µM (doses to about 57.7 µM) | actives 0.93% (n = 280,000) | tau K18 P301L (four-repeat tau fragment) Alexa594 fluorescence, heparin fibrillization; also: nearly all actives have a fitted effect of over 55% in size
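Human K18 P301L tau (15 uM unlabeled plus 0.24 uM Alexa 594-labeled, final) in 100 mM sodium acetate pH 7 was mixed with compound and 20 uM heparin and incubated 6 hr at 37 C.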
ALDH1A1 inh: qHTS Assay for Inhibitors of Aldehyde Dehydrogenase 1 (ALDH1A1). Potency, µM (series often up to 75.3 µM), actives largely listed as inhibitors. actives 7.3% (n = 220,000). AID 1030, 2008. Purified ALDH1A1, NADH fluorescence, propionaldehyde substrate. Aldehyde dehydrogenase 1A1 (Homo sapiens), P00352; active = well fitted inhibition curve with a large enough effect, not every such curve was filed as active; inconclusive = small, poorly fitted or top-dose-only effect, or another doubt; inactive = no such curve, though single readings can be large or run the other way
Target sequence (P00352 whole entry, looked up): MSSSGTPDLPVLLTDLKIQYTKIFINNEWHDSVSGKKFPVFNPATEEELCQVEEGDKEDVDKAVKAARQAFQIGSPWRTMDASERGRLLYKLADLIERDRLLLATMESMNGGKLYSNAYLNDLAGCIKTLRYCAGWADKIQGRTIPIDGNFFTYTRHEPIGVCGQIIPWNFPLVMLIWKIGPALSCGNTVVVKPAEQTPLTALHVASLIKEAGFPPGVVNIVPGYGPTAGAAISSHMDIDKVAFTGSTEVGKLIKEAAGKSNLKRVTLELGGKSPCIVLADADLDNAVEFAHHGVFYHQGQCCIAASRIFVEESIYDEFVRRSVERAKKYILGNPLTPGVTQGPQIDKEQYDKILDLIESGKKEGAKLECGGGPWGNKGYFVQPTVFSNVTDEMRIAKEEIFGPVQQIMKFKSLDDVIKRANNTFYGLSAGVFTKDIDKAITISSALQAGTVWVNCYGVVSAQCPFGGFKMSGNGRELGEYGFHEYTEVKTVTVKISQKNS
HPGD block: qHTS Assay for Inhibitors of HPGD (15-Hydroxyprostaglandin Dehydrogenase); 15-hydroxyprostaglandin dehydrogenase [NAD(+)] (Homo sapiens), P15428; purified HPGD, NADH fluorescence kinetic, PGE2 substrate; Potency, µM, hits mostly inhibitors; actives 4.3% (n = 150,000); active = well fitted inhibition curve with a large enough effect, not every such curve was filed as active; inconclusive = small, poorly fitted or top-dose-only effect, or another doubt; inactive = no such curve, though single readings can be large or run the other way
Target sequence (P15428 whole entry, looked up): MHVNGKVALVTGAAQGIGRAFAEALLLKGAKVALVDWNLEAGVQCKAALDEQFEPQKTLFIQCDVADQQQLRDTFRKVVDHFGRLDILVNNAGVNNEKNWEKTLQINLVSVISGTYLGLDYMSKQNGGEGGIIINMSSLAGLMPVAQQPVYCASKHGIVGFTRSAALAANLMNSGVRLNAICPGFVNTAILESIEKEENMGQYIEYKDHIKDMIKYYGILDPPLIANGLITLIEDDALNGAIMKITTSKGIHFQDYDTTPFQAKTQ
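20 nM HPGD preincubated 15 min at room temperature with compound in 50 mM Tris-HCl pH 8, 0.01% Tween 20. Started with 1 mM NAD+ and 30 uM prostaglandin E2; NADH fluorescence (360/450 nm) read 5 times over 30-s intervals, last minus first.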
Of the large screens only hits and unclear results are named; the others gave an inactive call; [ ] = dose if it differs, or a comment. Only some compounds are listed: those with a hit (about 9.5% of all), similar ones and a draw of the others. Unless noted, calls follow the shape of the dose curve; as a rule, active = well fitted curve in the direction sought with a large enough effect; inconclusive = small, poorly fitted or top-dose-only effect, or another doubt; inactive = no such curve, though single readings can be large; an effect the other way counts as inactive or inconclusive.

COC(=O)C/C=C\[C@@H](C)[C@@H](/C=N\O[C@@H](C)c1cc(-c2c(C)cc(C)cc2C)no1)OC	none (no result: NPSR antag, HPGD block)
CCS(=O)(=O)c1nc(S(=O)(=O)c2ccc(C)cc2)c(NCc2ccccc2Cl)s1	none (no result: NPSR antag, ALDH1A1 inh, HPGD block)
CCN(CC)c1ccc2cc(-c3nc(-c4cccs4)no3)c(=O)oc2c1	Tau ThT inhib inconclusive (no result: NPSR antag, ALDH1A1 inh, HPGD block)
COCCNC(=S)NN(c1ccccc1)c1ccccc1	ALDH1A1 inh 32µM (no result: HPGD block)
COc1cccc(-n2cc(C(=O)Nc3cc(OC)c(OC)c(OC)c3)c3ccccc3c2=O)c1	none (no result: NPSR antag, ALDH1A1 inh, HPGD block)
CC1CCCCN1C(=O)c1cc(-c2ccc(Cl)c(Cl)c2)on1 (stereo unspecified)	ALDH1A1 inh inconclusive, HPGD block 4.5µM
CCOC(=O)c1ccccc1NC(=O)Nc1ccc(OC)c(OC)c1	none
CC(=O)N1CCN(c2cc(N3CCc4ccccc4C3)c(F)cc2[N+](=O)[O-])CC1	Tau ThT inhib 16µM, ALDH1A1 inh inconclusive
O=S(=O)(Nc1ccc2c3c(cccc13)CC2)c1ccc(F)cc1	Tau fluor cs inconclusive, ALDH1A1 inh 13µM
Cc1ccc(CN2C(=O)C[C@@H](NS(=O)(=O)c3ccc4ccccc4c3)C/C=C\C2c2ccc(C)cc2)cc1 (stereo partly specified)	ALDH1A1 inh 22µM (no result: NPSR antag)
Cc1ccc(C(=O)Nc2ccccc2-c2ccccc2)cc1[N+](=O)[O-]	ALDH1A1 inh 18µM
Cc1ccc(C)c(Cn2c(=O)c3c(nc4n3CCN4c3ccccc3)n(C)c2=O)c1	none (no result: NPSR antag, ALDH1A1 inh, HPGD block)
CC(=O)n1cc(N(C(=O)CCl)c2ccc(Cl)cc2)c2ccccc21	NPSR antag inconclusive, Tau ThT inhib 28µM (no result: ALDH1A1 inh, HPGD block)
O=C(O)[C@@H]1[C@@H](C(=O)Nc2ncccn2)[C@@H]2C=C[C@@H]1O2	none (no result: NPSR antag, Tau FP inhib, Tau ThT inhib, Tau fluor cs)
COc1ccccc1NC(=O)C(=O)N/N=C(\C)CC(=O)Nc1ccc(OCc2ccccc2)cc1	Tau ThT inhib inconclusive
Cc1oc(=O)c(NC(=O)c2ccccc2)cc1C(=O)c1ccccc1	NPSR antag inconclusive, Tau FP inhib inconclusive, Tau ThT inhib 25µM, ALDH1A1 inh 18µM
COc1cc(C(=O)N(Cc2ccco2)Cc2cc3ccccc3[nH]c2=O)cc(OC)c1OC	ALDH1A1 inh 22µM
Cc1cccc(C(=O)n2c(=S)nc3ccccn32)c1	Tau FP inhib inconclusive, Tau ThT inhib inconclusive, ALDH1A1 inh 10µM, HPGD block 22.4µM
CCSC1=N/C(=C\c2ccc(OC)cc2)C(=O)N1	ALDH1A1 inh 9.46µM, HPGD block inconclusive
CC(C)c1cc(NC(=O)CCl)on1	ALDH1A1 inh 1.6µM (no result: HPGD block)
CCN1C(=O)c2cccc3c(S(=O)(=O)Nc4ccccn4)ccc1c23	ALDH1A1 inh 7.9µM
Cc1cc([N+](=O)[O-])nn1CCCC(=O)Nc1cc(Oc2ccccc2)cc([N+](=O)[O-])c1	Tau fluor cs 10µM[quencher], ALDH1A1 inh inconclusive
Cc1cccc(C(OC(=O)c2ccco2)C(=O)NCc2ccccc2)n1 (stereo unspecified)	none
Cc1cccc(Oc2cc(NC(=O)Cn3cnc([N+](=O)[O-])n3)cc([N+](=O)[O-])c2)c1	Tau fluor cs inconclusive, ALDH1A1 inh inconclusive, HPGD block inconclusive
CCN(CC)S(=O)(=O)c1ccc(/C=C/C(=O)Nc2ccc(F)cc2F)cc1	ALDH1A1 inh 20µM (no result: HPGD block)
CCCC(=O)c1ccc(N2CCCC2)c(F)c1	Tau ThT inhib inconclusive, ALDH1A1 inh inconclusive, HPGD block 22µM
CCO/N=C(/c1nonc1N)N1CCN(c2ccc([N+](=O)[O-])cc2)CC1	Tau ThT inhib inconclusive, ALDH1A1 inh 11µM
Cc1ccc2oc(C(=O)Nc3c(C(=O)Nc4cccc(Cl)c4)oc4ccccc34)cc(=O)c2c1	none (no result: NPSR antag, ALDH1A1 inh, HPGD block)
Cc1ccc(C)c2[nH]c(=O)c(C(c3nnnn3Cc3ccco3)N3CCc4ccccc4C3)cc12 (stereo unspecified)	Tau FP inhib inconclusive, Tau ThT inhib 32µM, ALDH1A1 inh inconclusive, HPGD block inconclusive
CC1CCN(C(=O)c2cc3ccccc3o2)CC1	ALDH1A1 inh inconclusive, HPGD block 11µM
Cc1ccnc(NC(=S)NC(=O)c2cccs2)c1	Tau ThT inhib inconclusive
Oc1ccc(/C=N/Nc2nc(-c3ccc(Cl)cc3)cc(C(F)(F)F)n2)cc1	Tau FP inhib inconclusive, Tau ThT inhib 17.8µM, Tau fluor cs 25.1µM[quencher]
O=C(c1cc(-c2ccc(Cl)c(Cl)c2)on1)N1CCCCC1	ALDH1A1 inh 8.9µM, HPGD block 2.8µM
CC(C)C(C(=O)N1CCN(C(=O)OC(C)(C)C)CC1)n1cc(-c2cn([C@@H](C)C(=O)N3CCN(C(=O)OC(C)(C)C)CC3)nn2)nn1 (stereo partly specified)	none (no result: ALDH1A1 inh, HPGD block)
CCOc1ccccc1N1CC(C(=O)Nc2ccccc2N2CCOCC2)CC1=O (stereo unspecified)	none
CCc1ccccc1OCc1nc2ccc(S(=O)(=O)N3CCOCC3)cc2[nH]1	ALDH1A1 inh inconclusive
COCCCn1c(C)c(C(C)=O)cc(NC(=O)c2ccccc2)c1=O	ALDH1A1 inh 2µM (no result: HPGD block)
CC(=O)c1cc(NC(=O)c2ccccc2)c(=O)oc1C	Tau FP inhib inconclusive, Tau ThT inhib 28µM, ALDH1A1 inh 20µM (no result: HPGD block)
COc1cc(NC(=S)NC(=O)c2ccccc2F)ccc1NC(=O)c1ccco1	Tau ThT inhib inconclusive, ALDH1A1 inh 32µM
COc1ccc(NC(=O)C2C3CCC4C(CCC32)C4(Cl)Cl)cc1 (stereo unspecified)	none
Cc1ccc(OCCNC(=O)/C=C/c2ccco2)cc1C	Tau ThT inhib inconclusive, ALDH1A1 inh 11µM (no result: HPGD block)
O=C(CCCNS(=O)(=O)c1cccc2nsnc12)NCc1ccc(Cl)cc1	ALDH1A1 inh inconclusive
Cc1ccc(S(=O)(=O)N2CCc3cc(C(=O)Nc4c(C)cccc4C(C)C)ccc32)cc1	none (no result: NPSR antag, ALDH1A1 inh, HPGD block)
COc1ccc(C2/C=C\CN(C(=O)Nc3ccccc3-c3ccccc3)CC(=O)N2Cc2ccc(F)cc2)cc1 (stereo unspecified)	NPSR antag 10µM (no result: ALDH1A1 inh, HPGD block)
N#C/C(=C\N1CCNC1=S)C(=O)c1ccc2ccccc2c1	ALDH1A1 inh inconclusive (no result: NPSR antag, Tau FP inhib, Tau ThT inhib, Tau fluor cs)
COc1ccc(-c2[nH]ncc2C(=O)NCc2ccccc2C)cc1	Tau ThT inhib inconclusive (no result: NPSR antag, ALDH1A1 inh, HPGD block)
COc1cccc(CN(C(=O)Cn2nnc(-c3ccccc3F)n2)C(C(=O)NC(C)(C)C)c2ccncc2)c1 (stereo unspecified)	ALDH1A1 inh 24µM (no result: HPGD block)
O=c1[nH][nH]cc1C=Nc1ccccc1O	ALDH1A1 inh inconclusive
O=C(CCCN1C(=O)/C(=C/c2ccco2)SC1=S)Nc1cccc(C(=O)O)c1	Tau ThT inhib 16µM (no result: ALDH1A1 inh, HPGD block)
